The list is not random: actives were taken first. Their share in the collection is about 3.5%.
Pf apPOL block – Pf-apPOL inhibitors, biochemical, fluorescence; Plasmodium falciparum apicoplast DNA polymerase (apPOL); Recombinant Pf-apPOL, molecular beacon fluorescence, 1.5 h; inhibition, % at 10 µM; actives 0.25% (n = 210,000)
mHTT CaM bind – mutant huntingtin-calmodulin interaction inhibitors – biochemical, AlphaScreen, primary screen. P42858. AID 1671202, 2021. actives 3.6% (n = 190,000). AlphaScreen His-mHTT/GST-CaM binding, luminescence. inhibition, % at 15 µM
Large screens that a line does not name were inactive; ! = a repeat was not active. Rule as the data show it: active = inhibition above about 50%; inactive = the rest.

COc1cccc(C(CC(=O)N2CCCC2)c2c[nH]c3ccccc23)c1 (stereo not drawn)	none
CSc1ccc(/C=C2N=C(/C=C/c3ccccc3)OC\2=O)cc1	none
O=C(c1ccc(N2CCCC2)nn1)N1CCN(c2ncccn2)CC1	none
O=C(Nc1ccc(F)c(Cl)c1)N1CCC(N2CCN(Cc3ccccc3)C2=O)CC1	none
O=C(NCc1n[nH]c(=O)c2ccccc12)c1cc(-c2ccco2)[nH]n1	Pf apPOL block 78
CC(=O)N1CCN(C(=O)C23CC4(C)CC(C)(CC(C)(C4)C2)C3)CC1	none
COc1cc(NC(=O)Nc2cccc3cccnc23)cc(OC)c1OC	none
COc1cc([N+](=O)[O-])ccc1NC(=O)CSc1nc2ccccc2s1	none
S=c1sc2c(Cl)ncnc2n1-c1ccccc1	mHTT CaM bind 82.9 (no result: Pf apPOL block)
C=C1CCN([C@@H](CC(C)C)C(=O)NCc2ccc(Cl)cc2)S(=O)(=O)c2ccccc21	mHTT CaM bind 70.4
Cc1ccc(C)n1-c1ccc2ncccc2c1	mHTT CaM bind 67
COc1ccccc1N1CCN(C(=O)C2CC2)CC1	none
COCCn1cc2c3c(cccc31)CN(C(=O)COc1ccccc1)CC2	mHTT CaM bind 55
COc1ccc(Nc2c([N+](=O)[O-])cc([N+](=O)[O-])c3cccnc23)cc1	none
O=C(COc1ccccc1)Nc1cccc(NC(=O)c2ccccc2)c1	none
CC1=NN(c2nn[nH]n2)C(=O)/C1=C\c1cccs1	mHTT CaM bind 100.2 (no result: Pf apPOL block)
Cc1ccc(N2C=C(C(=O)N3CCCC3)S(=O)(=O)c3ccccc32)cc1C	none
Cc1nc(C(=O)NCCCN2CCCc3ccccc32)c(C)n1C1CCN(C)CC1	mHTT CaM bind 96.9
COCC(=O)Nc1cnc(N2CCCCCC2)nc1	none
COCCNC(=O)N1CC(=O)Nc2ccccc21	none
Oc1c(C=NCCc2ccccc2)[nH]c2ccc(Br)c(Cl)c12	mHTT CaM bind 86.0
O=C1c2ccccc2C(=O)C1(c1nc2ccccc2[nH]1)[N+](=O)[O-]	none
O=C(NCCc1ccccn1)C1CCN(c2cnn(Cc3ccccc3)c(=O)c2)CC1	none
COc1ccc2c(c1)c1c3n2CCNC3CCC1 (stereo not drawn)	none
CCCOc1ccc(N2C(=O)CC(Nc3cc(Cl)c(O)c(Cl)c3)C2=O)cc1 (stereo not drawn)	none
COc1ccccc1CN1CCc2nc(N3CCN(c4ccccc4F)CC3)ncc2C1	none
O=C(c1ccc(F)cc1)N1CCN(Cc2ccccc2[N+](=O)[O-])CC1	none
O=C(c1cccc([N+](=O)[O-])c1)N1CCOCC1	none
O=[N+]([O-])c1cccc2c1NC(c1ccc(F)cc1)C1CC=CC21 (stereo not drawn)	mHTT CaM bind 83.0
COc1ccc(C2SCC(=O)N2CCc2ccc(OC)c(OC)c2)c(OC)c1 (stereo not drawn)	none
O=C(NC1CCc2[nH]c3ccc(Br)cc3c2C1)C1CC=CCC1 (stereo not drawn)	mHTT CaM bind 98.0
CCC1CCCCN1C(=O)c1ccc2ncc3c(=O)n(-c4ccccc4)[nH]c3c2c1 (stereo not drawn)	mHTT CaM bind 66
COc1ccc(C=C2Oc3cc(OC(=O)c4ccccc4)ccc3C2=O)c(OC)c1OC	none
CCOc1ccc(C(Nc2ccccn2)c2ccc3ccc(C)nc3c2O)cc1C (stereo not drawn)	mHTT CaM bind 75
Cc1ccc(S(=O)(=O)c2ccc(Cl)cc2)cc1S(=O)(=O)Nc1ccc(C(=O)O)cc1	none
Cc1ccc(N2CCN(C(=O)c3cn4cccc(C)c4n3)CC2)cc1	none
NC(=O)c1ccccc1NC(=O)c1sc2ccccc2c1Cl	none
O=C1/C(=C/C2CCCO2)CC/C1=C\C1CCCO1 (stereo not drawn)	mHTT CaM bind 68 (no result: Pf apPOL block)
O=C(Cn1ccc2ccc(N3CCCCC3)nc21)NC1CCCC1	none
c1ccc2c3c([nH]c2c1)CCCCCC3	none (no result: mHTT CaM bind)
CC(C)C1C(=O)N(Cc2cn(CCC3OCCO3)nn2)CCS(=O)(=O)N1Cc1ccc(-c2ccccc2Cl)cc1 (stereo not drawn)	mHTT CaM bind 66
COc1ccc(S(=O)(=O)Nc2ccc(S(=O)(=O)NC(=O)c3ccccc3)cc2)cc1OC	none
CC(C)CNC(=O)c1cccc(N2CCNC(c3ccccc3)C2)n1 (stereo not drawn)	none
O=S1(=O)N=C(N/N=C/c2cc(Cl)ccc2O)c2ccccc21	mHTT CaM bind active (no result: Pf apPOL block)
Cc1ccc(S(=O)(=O)N(C)c2ccc(N)cc2)cc1	none
O=C(CN1C(=O)/C(=C/c2ccc(C(F)(F)F)cc2)Sc2ccccc21)NCCN1CCCC1	mHTT CaM bind 84
Cc1ccc(C(=O)N2CCCCC2)c(C2CCN(C(=O)Cc3ccccc3)CC2)n1	none
CN1C(=O)C2(CCN(C(=O)c3ccc(F)c(F)c3)C2)c2ccccc21 (stereo not drawn)	none
O=C(c1cc(F)ccc1F)N1CCC(n2nc(-c3ccsc3)ccc2=O)CC1	mHTT CaM bind 97.5
CS(=O)(=O)N(CC(=O)NCc1ccc(Cl)cc1)c1ccccc1F	none
Cn1c(N2CCC(C(=O)N3CCC(Cc4ccccc4)CC3)CC2)cc(=O)n(C)c1=O	mHTT CaM bind 75
O=c1[nH]c2ccc(S(=O)(=O)NCc3ccco3)cc2s1	none
O=C(NCc1cccnc1)NC1CC(=O)N(c2ccc(Cl)cc2)C1 (stereo not drawn)	none
O=C(c1cccc2c1NC(c1ccc(Cl)cc1Cl)C1CC=CC21)N1CCOCC1 (stereo not drawn)	none
CS(=O)(=O)N1CCC(OCc2nc(-c3cccnc3)no2)CC1	none
COc1ccc(-c2ccc(CN3C(C(C)C)C(=O)N(Cc4cn(CCC5OCCCO5)nn4)CCS3(=O)=O)cc2)cn1 (stereo not drawn)	mHTT CaM bind 50
O=C(Nc1ccc2c(c1)OCO2)c1nn2c(c1Cl)NC(c1ccco1)CC2C(F)(F)F (stereo not drawn)	none
CCCCC(=O)NC(c1ccccc1OC)c1cc([N+](=O)[O-])c2cccnc2c1O (stereo not drawn)	mHTT CaM bind 100!
OCC(CO)(CO)NCC(O)Cn1c2ccccc2c2ccccc21 (stereo not drawn)	none
Cc1ccccc1NS(=O)(=O)c1cccc2cccnc12	none
CC(=O)N1CCCC(COc2ccc(C(=O)NC(C)C)cc2)C1 (stereo not drawn)	none
O=C(NCC(O)(c1ccccc1)C(F)(F)F)c1ccsc1 (stereo not drawn)	none
Cc1ccc(NC(=O)C2CC(=O)N(c3ccc(F)cc3)C2)c(C)c1 (stereo not drawn)	none
CC(=O)N1CCN(c2ccc(F)c(Cl)c2)C(=O)C1C (stereo not drawn)	none
Cc1sc(C(=O)N2CCCC2)c2ncnc(NCc3cccc(Cl)c3)c12	none
Nc1ccc(C23CC4CC(CC(C4)C2)C3)cc1	mHTT CaM bind 58
COCCN=C1Nc2ccccc2NC12CCCN(C(=O)Nc1cc(F)cc(F)c1)C2 (stereo not drawn)	mHTT CaM bind 100
O=C(Nc1nnc(-c2ccc(F)cc2)o1)c1ccc(S(=O)(=O)N2CCc3ccccc3C2)cc1	none
COc1cccc(C2(O)CC(C(F)(F)F)=NN2C(=O)c2ccccc2[N+](=O)[O-])c1 (stereo not drawn)	none
O=C(c1nc2ccccn2c1-c1ccsc1)N1CCCCC1	none
Nc1nc2ccccc2n1CCOc1ccc(Cl)cc1Cl	mHTT CaM bind 75

High-throughput results (PubChem)
